Results on 40 molecules are retold here after PubChem BioAssay (NCATS).

Inconclusive results are not listed. Values without a mark were called inactive. The source made the active and inactive calls. Calls follow the shape of the dose curve; as a rule, active = well fitted activation curve with a large enough effect; inconclusive = small, poorly fitted or top-dose-only effect; inactive = no such curve, though single readings can be large or run the other way.
Potency is read from the fitted curve at half-maximal effect.

Arylsulfatase A (Homo sapiens), sequence (P15289 whole entry, looked up): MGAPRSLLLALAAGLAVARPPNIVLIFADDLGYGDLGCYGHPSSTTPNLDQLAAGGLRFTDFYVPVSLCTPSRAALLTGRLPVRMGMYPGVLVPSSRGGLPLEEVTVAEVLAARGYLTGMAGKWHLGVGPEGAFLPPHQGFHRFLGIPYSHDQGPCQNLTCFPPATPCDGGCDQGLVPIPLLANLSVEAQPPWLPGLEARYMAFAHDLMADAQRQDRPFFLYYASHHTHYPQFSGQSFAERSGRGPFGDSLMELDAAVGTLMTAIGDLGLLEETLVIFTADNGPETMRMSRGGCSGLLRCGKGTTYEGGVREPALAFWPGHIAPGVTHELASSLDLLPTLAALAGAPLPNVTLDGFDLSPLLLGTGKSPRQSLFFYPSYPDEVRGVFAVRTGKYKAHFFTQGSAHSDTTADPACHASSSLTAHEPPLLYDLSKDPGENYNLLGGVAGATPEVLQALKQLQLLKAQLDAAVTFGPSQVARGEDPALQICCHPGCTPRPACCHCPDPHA

For this assay, the target named is Arylsulfatase A (Homo sapiens) (UniProt P15289). As to the kind of experiment: qHTS screen for enhancers of Arylsulfatase A (ASA1): LOPAC Validation Assay (AID 720538). As to activity change, positive = activation: 0% is about no effect. As to conditions: ASA enzyme activity, LOPAC qHTS enhancer assay; series mostly up to 57.5 µM; activity change, positive = activation: at the top concentration. From the text:
Lysosomal storage diseases (LSDs) are caused by genetic mutations in genes encoding proteins important for normal lysosomal function. In affected patients, symptoms are usually not manifested unless the mutations result in more than 90% reduction of enzymatic activity of a specific lysosomal enzyme. […] Small molecules could function as enzyme enhancement agents by binding to and stabilizing mutant misfolded proteins in the endoplasmic reticulum (ER), allowing them to evade the ER associated degradation (ERAD), and eventually reach the lysosome. Moreover, small molecules is hypothesized to be able to enhance the residual activity of deficient lysosomal enzyme by either interacting directly with the mutant enzyme or indirectly by acting in different cellular pathways; resulting to increased levels of the mutant and partially functional protein in the lysosomal compartment.
A cell based assay in 1536 well plate format was developed to evaluate activity of the lysosomal sulfatase ASA1 enzyme. ASA1 is deficient in metachromatic leukodystrophy (MLD), an LSD characterized by progressive neurodegeneration for which specific treatment is not available. Compounds that are active may therefore have some therapeutic application for this disease. This assay was used to validate the ASA1 qHTS using the Sigma LOPAC library. In this assay increase in signal = enhanced ASA1 activity. Activation is the desired outcome for this assay.
NIH Chemical Genomics Center [NCGC]
NIH Molecular Libraries Probe Centers Network [MLPCN]
Assay Submitter (PI): Gustavo Maegawa, Johns Hopkins University School of Medicine
[2] Gieselmann V, et al. Acta Paediatr Suppl. 2008; 97: 15-21
Four microliter (~8,000 cells/well) of SV40-transformed skin fibroblasts from an MLD patient (ASA-I179S) were seeded into a 1,536 solid white plate. Cells were left to adhere for 6 hrs, followed by addition of 23 nL of compounds. Cells were incubated with compounds for 48h at 37 degree C and 5% CO2. Four microliter of 1 mM pNCS substrate/lysis buffer (0.5mM pNCS final concentration) was added and incubated for 14h at room temperature. To stop the reaction, […] of 5 N of NaOH (1N NaOH final concentration) was then added and fluorescence was measured using the ViewLux plate reader (Ex=525 nm; Em=598 nm).
Consider `NS(=O)(=O)C#Cc1ccccc1`, for which the “activity change, positive = activation” value is -32.5%.

`O=[N+]([O-])c1ccc(CSc2ncnc3c2ncn3[C@@H]2O[C@H](CO)[C@@H](O)[C@H]2O)cc1`: the result was inactive.

Turning to `CN(C)c1ccc(/C=C2\C(=O)Nc3ccccc32)cc1`, the result was inactive.

Regarding `N#C/C(=C\c1ccc(O)c(O)c1)C(=O)NCCCc1ccccc1`, the “activity change, positive = activation” value was 0.941%.

With `CN(C)C(N)=NCCC[C@H](N)C(=O)O`, the “activity change, positive = activation” value is -2.53%.

Regarding `C[N+](C)(C)CC(=O)[O-]`, the outcome was inactive.

As for `C=CC(=O)c1ccc(CCCCCC)cc1`, the “activity change, positive = activation” value was -15.6%.

For the molecule `Clc1ccc(N2CCN(Cc3c[nH]c4ncccc34)CC2)cc1`, the “activity change, positive = activation” value is -21.8%.

With `CC(=O)SCC[N+](C)(C)C`, the “activity change, positive = activation” value is -19%.

As to `CCc1c(C(=O)NCCc2ccc(N3CCCCC3)cc2)[nH]c2ccc(Cl)cc12`, the “outcome” value is “inactive; inhibitor; fitted 0.6746 uM”.

Consider `O=C(O)/C=C/C(O)c1ccc(Cl)cc1` (stereo not given), for which the result was inactive.

Turning to `Cc1nc2sccn2c(=O)c1CCN1CCC(=C(c2ccccc2)c2ccc(F)cc2)CC1`, the “activity change, positive = activation” value is -49%.

For `O=C1/C(=C/c2ccsc2)CC/C1=C\c1cccs1`, the “activity change, positive = activation” value is -39.8%.

`S=C(S)OC1CC2CC1C1CCCC21` (stereo not given): the “activity change, positive = activation” value was -13%.

On to `CCCCCCCCCCCCCCCCCC(=O)OC(CC(=O)O)C[N+](C)(C)C` (stereo not given), for which the “activity change, positive = activation” value is -14.4%.

Regarding `CC(N)C(=O)OC(C)(C)Cc1ccc(Cl)cc1` (stereo not given), the “activity change, positive = activation” value is 6.34%.

With `CN1CCc2ccccc2Cc2[nH]c3ccccc3c2CC1`, the “activity change, positive = activation” value was -32.2%.

Turning to `CN1C2CCC1CC(OC(=O)C(O)c1ccccc1)C2` (stereo not given), the “activity change, positive = activation” value is 13.7%.

Regarding `CCN(CC)c1ncnc2c1ncn2[C@@H]1O[C@H](COP(=O)(O)OP(=O)(O)C(Br)(Br)P(=O)(O)O)[C@@H](O)[C@H]1O`, the “activity change, positive = activation” value was 1.44%.

For the molecule `N#C/C(=C\c1c[nH]c2ccccc12)C(=O)c1ccc(O)c(O)c1`, the “activity change, positive = activation” value was -15.8%.

As for `Fc1ccc(C(OCCCc2cnc[nH]2)c2ccc(F)cc2)cc1`, the “activity change, positive = activation” value was 3.47%.

`CCCCCCCCCCCCCCCC(=O)NCC(COP(=O)([O-])OCC[N+](C)(C)C)OCC` (stereo not given): the “outcome” value was “inactive; inhibitor; fitted 0.1901 uM”.

`O=C(O)[C@@H]1C[C@H](C(=O)O)N1`: the “activity change, positive = activation” value was -6.01%.

Regarding `OC[C@H]1O[C@@H](n2cnc3c(NC4CCCC4)ncnc32)[C@H](O)[C@@H]1O`, the outcome was inactive.

As to `O=C(O)CC1CCCc2ccccc2C1O` (stereo not given), the “activity change, positive = activation” value is -19.7%.

Regarding `CC(=O)N[C@H](C(=O)O)C(C)(C)SN=O`, the result was inactive.

Consider `C=CC(N)CCC(=O)O` (stereo not given), for which the “activity change, positive = activation” value was 34.6%.

As to `O=c1[nH]c2cc(Cl)c(Cl)cc2[nH]c1=O`, the result was inactive.

For `CN1C2CC(OC(=O)[C@H](CO)c3ccccc3)CC1C1OC12` (stereo not given in full), the outcome was inactive.

As for `Nc1nc(Cl)nc2c1ncn2[C@@H]1O[C@H](COP(=O)(O)OP(=O)(O)OP(=O)(O)O)[C@@H](O)[C@H]1O`, the “activity change, positive = activation” value is 7.3%.

On to `CN1CCc2cc(O)c(O)cc2C(c2ccccc2)C1` (stereo not given), for which the Potency was 21.3 µM (active).

With `CCOC(=O)C1=C(C)NC(C)=C(C(=O)OCC)C1c1c(F)c(F)c(F)c(F)c1F`, the “activity change, positive = activation” value was -0.279%.

As for `CCOC(=O)N1CCN(/[N+]([O-])=N/Oc2ccc([N+](=O)[O-])cc2[N+](=O)[O-])CC1`, the “activity change, positive = activation” value is -22.1%.

Consider `CN1CCc2cc(NC(=O)Nc3cccnc3)ccc21`, for which the “activity change, positive = activation” value was -25%.

Take `O=Nc1ccc2oc(=O)ccc2c1`: the “activity change, positive = activation” value is 2.49%.

As to `C[N+](C)(CCCCCC[N+](C)(C)CCCN1C(=O)c2cccc3cccc(c23)C1=O)CCCN1C(=O)c2cccc3cccc(c23)C1=O`, the result was inactive.

As for `C[N+]1(C)CCC(OC(=O)C(c2ccccc2)c2ccccc2)CC1`, the result was inactive.

Regarding `CC(C)ON([C@@H](C(=O)NO)C(C)C)S(=O)(=O)c1ccc(-c2ccccc2)cc1`, the “activity change, positive = activation” value was -6.03%.

Consider `Brc1c(Br)c(Br)c2n[nH]nc2c1Br`, for which the “activity change, positive = activation” value is -21.8%.

For the molecule `Cc1ccc(O)c(N=Nc2ccccc2)n1`, the “activity change, positive = activation” value is -39.7%.
